The values that follow come from PubChem BioAssay (NCI).

This is part of a sample that, as a whole, favours compounds with a hit. Of some 83,000 tested, about 20% had one in any assay.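 Cells were grown in 96-well plates and exposed to the test compound at a single concentration for 48 hours; results are reported as percent growth, with values below 10 considered active.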 A number with no mark means an inactive call. Calls of active or inactive are those of the source.

Holding throughout (experiment): NCI-60 one-dose screen, 48 h (100 = growth as untreated, 0 = no growth, -100 = all killed)
Settings in all cases: 10 µM unless noted

The test system of assay [1] is NCI-H23 lung.
Assay [2] deals with NCI-H226 lung.
Assay [3] relates to NCI-H322M lung.
Assay [4] has as its system HOP-62 NSCLC.
The test system of assay [5] is NCI-H460 lung.
Assay [6] concerns HOP-92 NSCLC.
In assay [7] the test system is NCI-H522 lung.
For assay [8], the system named is A549/ATCC NSCLC.
Assay [9] concerns 786-0 renal.
For assay [10], the system named is COLO 205 colon.
In assay [11] the test system is DU-145 prostate.
In assay [12] the test system is K-562 leukemia.
Assay [13] deals with MALME-3M melanoma.
Assay [14] has as its system MDA-MB-231 breast.
In assay [15] the test system is RXF 393 renal.
The test system of assay [16] is SF-268 CNS.
The test system of assay [17] is SF-295 CNS.
The test system of assay [18] is SF-539 CNS.
Assay [19] concerns UACC-257 melanoma.
Assay [20] concerns M14 melanoma.

As to `COc1ccc(-c2ccc3c(N4CCOC[C@@H]4C)nc(N4CCOC[C@@H]4C)nc3n2)cc1CO`, the growth was 20.3% in assay [1]; -9.74% (active) in assay [2]; -5.27% (active) in assay [3]; -12.9% (active) in [4]; 8.4% (active) in assay [5]; -21.1% (active) in [6]. In addition, the growth in assay [7] was 8.31% (active); in assay [8], -12.6% (active); in [9], 2.33% (active); in [10], -14.1% (active); in [11], 11.6%; in assay [12] it was 12.8%. In addition, the growth was -8.07% (active) in assay [13]; 13% in assay [14]; -27.5% (active) in [15]; 14.9% in assay [16]; -35% (active) in assay [17]; -39.2% (active) in assay [18]. In addition, the growth was -24.8% (active) in assay [19] and 6.2% (active) in assay [20].
For `COC(=O)[C@@H](NC(=O)[C@@H](OC)[C@@H]1Cc2cc3cc(OC4CC(OC5CC(O)C(O)C(C)O5)C(O)C(C)O4)c(C)c(O)c3c(O)c2C(=O)[C@H]1OC1CC(OC2CC(OC3CC(C)(O)C(O)C(C)O3)C(O)C(C)O2)C(O)C(C)O1)C(C)C` (stereo not given in full), the growth is -6.89% (active) in assay [1]; -23.4% (active) in assay [2]; 24.8% in assay [3]; 6.44% (active) in [4]; -6.19% (active) in assay [5]; -18.9% (active) in [6]. The growth in [7] is -20% (active); in [8] it was 7.37% (active); in [9], -21.2% (active); in assay [10], 13.8%; in assay [11], 7.21% (active); in assay [12] it was 5.81% (active). The growth is -12.3% (active) in assay [13]; 10.9% in [14]; -68% (active) in assay [15]; 6.33% (active) in assay [16]; -32.5% (active) in assay [17]; -22.4% (active) in [18]. Moreover, the growth in assay [19] is 3.21% (active); in [20], 5.18% (active).
On to `O=C(NOC[C@H](O)CO)c1ccc(F)c(F)c1Nc1ccc(I)cc1F`, for which the growth in [1] is 19.6%; in assay [2], 49.5%; in assay [3] it was 12.3%; in assay [4], 27.7%; in assay [5], 54%; in [6] it was -28% (active). Also, the growth in assay [7] is 44.8%; in assay [8], 21.4%; in assay [9], 71.2%; in assay [10] it was 0.302% (active); in assay [11], 58.7%; in [12], 29.2%. The growth in assay [13] was -11.7% (active); in [14], 20.9%; in [15], 2.18% (active); in [16], 60.1%; in [17], 75%; in assay [18], 64.2%. For the same compound, the growth in assay [19] is -26.8% (active); in assay [20], 3.66% (active).
On to `CC[C@@H]1C(=O)N(C)c2cnc(Nc3ccc(C(=O)NC4CCN(C)CC4)cc3OC)nc2N1C1CCCC1`, for which the growth is 8.04% (active) in assay [1]; 52.6% in assay [2]; 24.9% in assay [3]; -20.1% (active) in assay [4]; 8.51% (active) in assay [5]; 7.59% (active) in [6]. Besides, the growth in assay [7] was -14.4% (active); in [8], 3.29% (active); in assay [9], 8.26% (active); in assay [10], -54% (active); in [11], 9.68% (active); in assay [12] it was 0.167% (active). The growth in assay [13] was -15.9% (active); in [14], 17%; in [15], -3.01% (active); in assay [16] it was 15.5%; in assay [17], 11%; in assay [18] it was -82.4% (active). Moreover, the results for the growth in [19] and in assay [20] were -9.29% (active) and -25.9% (active), respectively.
`Brc1ccc([I+]c2ccc(Br)cc2)cc1`: the growth was -9.33% (active) in [1]; 45.9% in assay [2]; 48.1% in assay [3]; -83% (active) in [4]; 18.6% in assay [5]; -6.41% (active) in assay [6]. For the same compound, the growth was -35.7% (active) in [7]; 40.5% in assay [8]; 27.7% in assay [9]; -28.7% (active) in assay [10]; 52.6% in assay [11]; 9.03% (active) in assay [12]. The growth in [13] is 35.7%; in [14], 15.1%; in assay [15], 40.6%; in assay [16], -56.7% (active); in assay [17], 27.5%; in [18], 27.3%. In addition, the growth in assay [19] was 27%; in assay [20], 10.3%.
In the case of `C/C(=N\NC(=O)Cn1c(-c2ccc(S(C)(=O)=O)cc2)nc2ccccc21)c1ccc(Cl)cc1`, the growth in assay [1] was 86.9%; in assay [2] it was 83.4%; in assay [3] it was 94.8%; in assay [4], 88.6%; in assay [5], 97.3%; in [6] it was 98.3%. Also, the growth in assay [7] was 75.5%; in assay [8], 77.6%; in assay [9], 102%; in assay [10] it was 93.4%; in assay [11] it was 112%; in assay [12], 80.7%. Further, the growth in assay [13] was 102%; in assay [14], 90.2%; in assay [15], 92.2%; in assay [16], 91.3%; in assay [17] it was 90%; in assay [18], 106%. The growth in assay [19] was 88.8%; in [20], 94%.
`N#Cc1c(-c2ccc(Cl)cc2)csc1NC(=O)Nc1cccc(C(F)(F)F)c1`: the growth was -8.85% (active) in assay [1]; 17.6% in [2]; 31.5% in assay [3]; 18.4% in [4]; 5.61% (active) in assay [5]; -4.85% (active) in assay [6]. For the same compound, the growth was -9.41% (active) in assay [7]; 11.4% in [8]; 22.9% in assay [9]; -0.881% (active) in [10]; 16.9% in assay [11]; 9.25% (active) in assay [12]. For the same compound, the growth was 14.8% in assay [13]; -0.969% (active) in assay [14]; 59.5% in assay [15]; 27.9% in assay [16]; 3.47% (active) in assay [17]; 37.9% in assay [18]. The growth in assay [19] is 27.8%; in [20] it was 20.4%.
As for `CN1CCN(CCOc2cc(OC3CCOCC3)c3c(Nc4c(Cl)ccc5c4OCO5)ncnc3c2)CC1`, the growth in assay [1] is 81.4%; in assay [2], 100%; in [3], 2.76% (active); in [4] it was 29.7%; in assay [5], 89.9%; in assay [6], 35.3%. Moreover, the growth is 11.5% in [7]; 24.8% in [8]; 48.1% in assay [9]; 42.5% in assay [10]; 43.8% in assay [11]; 5.29% (active) in assay [12]. Besides, the growth in assay [13] was 98.3%; in assay [14], 61.3%; in assay [15], 31.6%; in [16] it was 61.4%; in assay [17], 77.8%; in [18] it was 60%. For the same compound, the growth in assay [19] is 82.7%; in [20] it was 79.4%.
